ATXN2 expr inh: inhibitors of ATXN2 expression; HEK-293 ATXN2-luciferase reporter, luminescence, 24 h; Potency, µM (top dose mostly 57 µM), for the others: top-dose activity change, negative = inhibition, actives largely listed as inhibitors; actives 0.72% (n = 360,000); AID 1745845; also: potency is read from the fitted curve at half-maximal effect; % is scaled to controls: 0 for no effect and ±100 for the full control effect; nearly all actives have a fitted effect of over 55% in size
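qHTS (up to 57 uM final) was run with 24 h compound exposure of reporter cells at 37 °C. Each well was multiplexed: SteadyGlo luminescence measured ATXN2-luciferase expression after a fluorogenic Gly-Phe-AFC viability readout (25 uM final).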
DRD3 agonist: agonists of human D3 dopamine receptor; P35462; D3R DiscoveRx beta-arrestin cells, luminescence, 90 min; max activation, %; actives 0.58% (n = 410,000); AID 652048; in the data active = max activation above about 30%; also: 0% is about no effect
Target sequence (P35462 whole entry, looked up): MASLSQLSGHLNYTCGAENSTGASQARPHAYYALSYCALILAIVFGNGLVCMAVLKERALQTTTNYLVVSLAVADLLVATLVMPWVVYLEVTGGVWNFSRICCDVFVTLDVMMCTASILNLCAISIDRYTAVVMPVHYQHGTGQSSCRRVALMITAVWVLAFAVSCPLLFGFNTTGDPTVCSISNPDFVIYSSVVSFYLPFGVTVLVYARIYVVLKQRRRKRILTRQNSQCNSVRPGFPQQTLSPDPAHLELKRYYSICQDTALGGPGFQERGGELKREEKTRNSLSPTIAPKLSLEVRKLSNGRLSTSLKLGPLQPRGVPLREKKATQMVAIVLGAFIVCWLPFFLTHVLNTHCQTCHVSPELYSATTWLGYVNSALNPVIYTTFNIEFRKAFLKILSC
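Agonist-mode cell screen: cells plated at 1500/well and incubated overnight at 37 °C, then exposed to library compounds for 90 min at 37 °C. Detection reagent was added for 30–60 min at room temperature, and luminescence was read.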
a7 integrin act: activates integrin-mediated alleviation for muscular dystrophy | alpha7betagal myoblasts, beta-gal FDG fluorescence, 48 h | Potency, µM (top dose mostly 38.3 µM), for inactives: at the highest dose activation, usual class: activators | actives 0.064% (n = 350,000) | AID 624291;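 also: potency is read from the fitted curve at half-maximal effect; 100% = response of the positive control SU9516; nearly all actives have a fitted effect of over 60% in size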
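Alpha7betagal+/- myoblasts (passage 13) were plated 16-24 hr, then exposed to compounds (1:260 dilution of DMSO stock) for 48 hours at 37C. After MPER lysis, β-galactosidase reporter activity was read as FDG fluorescence (ex 480/em 540) after 30 minutes.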
ATXN viability: viability counter-screen for ATXN expression inhibitors; Potency, µM (titrated, usually from 56.7 µM), actives largely listed as cytotoxic; actives 0.49% (n = 400,000); S2 cells (HEK-293 line with an ATXN2-luciferase reporter) viability, CellTiter-Fluor protease fluorescence, 24 h; also: potency is read from the fitted curve at half-maximal effect; nearly all actives have a fitted effect of over 40% in size
IL-1B inflam inh: inflammasome signaling inhibition, IL-1 beta readout; THP-1 LPS/ATP IL-1B secretion, AlphaLISA, 16 h; hits give low values; activity change, % at 57.5 µM; actives 4.7% (n = 360,000); in the data active = activity change below about -50%; inconclusive = mostly about -30% to -49%; also: % is scaled to controls: 0 for no effect and ±100 for the full control effect
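THP-1 cells pretreated 1 hr with compounds (up to 57.5 uM final), then stimulated with LPS (250 ng/mL final) plus ATP (1.25 mM final); secreted IL-1B measured by AlphaLISA after 16 hr, decreased signal indicating inhibition.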
DRD3 antagonist: blocks the human D3 dopamine receptor; P35462; D3R cells, DiscoveRx beta-arrestin luminescence, antagonist mode; hits give low values; max response, negative = inhibition, %; actives 2.5% (n = 360,000); AID 652054; in the data active = max response below about -50%; inconclusive = no clear call, values can overlap the other calls; also: % is scaled to controls: 0 for no effect and ±100 for the full control effect
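Cells plated overnight at 1500 cells/well, then exposed to library compounds with dopamine controls for 90 minutes at 37 degrees C. DiscoveRx reagent added for 30–60 minutes at room temperature; luminescence read, quantitative HTS format.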
Starred values were filed as active, the others as inactive; [ ] = another dose, or the depositor's remark. This is a sample that favours compounds with a hit; in the whole collection about 7% have one here. Unless noted, calls follow the shape of the dose curve; as a rule, active = well fitted curve in the direction sought with a large enough effect; inconclusive = small, poorly fitted or top-dose-only effect, or another doubt; inactive = no such curve, though single readings can be large; an effect the other way counts as inactive or inconclusive.

`Fc1ccc(CNc2nc(-c3ccccc3)cc(C(F)(F)F)n2)cc1` gave ATXN2 expr inh -9%, DRD3 agonist -6 and ATXN viability inactive.
Cc1ccc(Nc2ncc(C(=O)N3CCN(c4cccc(Cl)c4)CC3)c3ccccc23)cc1Cl was read as ATXN2 expr inh 6%, DRD3 agonist 2 and ATXN viability inactive.
For Cc1ccccc1-n1sc2cc(F)ccc2c1=O the results were ATXN2 expr inh inconclusive, DRD3 agonist -3, a7 integrin act -72%, ATXN viability inconclusive, IL-1B inflam inh -105* and DRD3 antagonist -15.
`Cc1cc(C[n+]2cc(Br)ccc2N)c2ncccc2c1` gave ATXN2 expr inh inconclusive, DRD3 agonist -7, a7 integrin act -43%, ATXN viability inactive, IL-1B inflam inh -62* and DRD3 antagonist -10.
`N#CC(C#N)=Cc1cc2ccccc2nc1N1CCCCC1` gave ATXN2 expr inh 5%, DRD3 agonist -5, a7 integrin act 1%, ATXN viability inactive, IL-1B inflam inh -104* and DRD3 antagonist -15.
For Cc1ccc(C(C(=O)NC2CCCCC2)N2CCC3(CC2)OCCO3)cc1 (stereo not given) the results were ATXN2 expr inh -9%, DRD3 agonist 0, a7 integrin act -15%, ATXN viability inactive, IL-1B inflam inh inconclusive and DRD3 antagonist -8.
For Clc1ccccc1CN(Cc1ccccc1)c1ncnc2nc[nH]c12 the results were ATXN2 expr inh 3%, DRD3 agonist 1, a7 integrin act -6%, ATXN viability inactive, IL-1B inflam inh -84* and DRD3 antagonist -64*.
Screening COc1cc2nc(Nc3ccc(C)c(Cl)c3)nc(N)c2cc1OC returned ATXN2 expr inh inconclusive, DRD3 agonist -9, a7 integrin act -67%, ATXN viability inconclusive, IL-1B inflam inh -94* and DRD3 antagonist 12.
For COc1ccc(/C=N/NC(=O)c2cc3cc(OC)c(OC)cc3[nH]2)cc1 the results were ATXN2 expr inh 11%, DRD3 agonist -1, a7 integrin act 0%, ATXN viability inactive, IL-1B inflam inh -51* and DRD3 antagonist 16.
For COc1ccc(NC(=O)NNC(=O)c2ccc3ccccc3c2)cc1OC the results were ATXN2 expr inh inconclusive, DRD3 agonist -2, a7 integrin act -14%, ATXN viability inactive, IL-1B inflam inh inactive and DRD3 antagonist 20.
`O=C(NCCc1ccco1)c1cc(COc2cccc(C(F)(F)F)c2)on1` gave ATXN2 expr inh -5%, DRD3 agonist 3, a7 integrin act 5%, ATXN viability inactive, IL-1B inflam inh -83* and DRD3 antagonist -15.
FC(F)(F)c1ccnc(N2CCN(Cc3cnc(-c4ccccc4)[nH]3)CC2)c1 was read as ATXN2 expr inh -14%, DRD3 agonist -18, a7 integrin act 2%, ATXN viability inconclusive, IL-1B inflam inh -12 and DRD3 antagonist -77*.
`O=C(CSc1nccn1-c1ccc(F)cc1)NCc1ccc2c(c1)OCO2` gave ATXN2 expr inh -7%, DRD3 agonist -1, a7 integrin act -6%, ATXN viability inactive, IL-1B inflam inh -15 and DRD3 antagonist -7.
`COc1ccc(CN(C)CCCn2cnc(C(=O)Nc3ccc(C)c(C)c3)n2)cc1OC` gave ATXN2 expr inh -9%, DRD3 agonist -32, a7 integrin act 29%, ATXN viability inactive, IL-1B inflam inh -11 and DRD3 antagonist -7.
Screening O=C(Nc1cc([N+](=O)[O-])ccc1N1CCOCC1)c1cccs1 returned ATXN2 expr inh -8%, DRD3 agonist -10, a7 integrin act 36%, ATXN viability inactive, IL-1B inflam inh 3 and DRD3 antagonist -22.
`O=C(/C=C/c1ccco1)OCC(=O)c1cccc([N+](=O)[O-])c1` gave ATXN2 expr inh 10%, DRD3 agonist 13, a7 integrin act -23%, ATXN viability inactive, IL-1B inflam inh -6 and DRD3 antagonist 9.
CC(Oc1ccc(Cl)cc1Cl)C(=O)Nc1cccc(O)c1 (stereo not given) was read as ATXN2 expr inh 4%, DRD3 agonist 6, a7 integrin act 4%, ATXN viability inconclusive, IL-1B inflam inh -11 and DRD3 antagonist 8.

Source: PubChem BioAssay (National Center for Advancing Translational Sciences (NCATS))
